Out of some 330,000 compounds screened, about 1,700 (0.52%) were called active. Cut-off read from the data, not from the text of the source: active = inhibition above about 50%; inactive = the rest. What follows is part of a selection rich in actives, with near analogues and random picks from the rest.

The results in this text go back to PubChem BioAssay AID435003 (Sanford-Burnham Center for Chemical Genomics, 2010).

The experiment in a line: inhibitors of induced NF-kB luciferase reporter, primary screen, TCR NF-kB activation inhibitor project, cell-based, luminescence, uHTS (AID 435003). The settings on record: Jurkat, PMA/ionomycin-induced NF-kB luciferase reporter, at 4 µM, hits give high values.
As to `COc1ccc(C(=O)NCC(=O)N/N=C/c2ccc([N+](=O)[O-])o2)cc1OC`, the inhibition (in general, the drop in the measured response relative to a control, in per cent) is 8.93% (inactive).
With `N/C(=N\OC(=O)c1ccc2c(c1)OCO2)c1ccc(Br)cc1` the figure was -102% (inactive).
With `CCCC(=O)Nc1nc2ccc(NC(=O)c3c(F)c(F)c(OC)c(F)c3F)cc2s1` the figure was 57.8% (active); with `COc1ccc(NC(=O)C(C)N2c3cccc4cccc(c34)S2(=O)=O)c(OC)c1` (stereo not drawn), 21.7% (inactive).
The figure for `O=C(Nc1cccc(S(=O)(=O)N2CCCC2)c1)c1cncc(Br)c1` is 1.27% (inactive); for `Cc1cc(C(=O)COc2ccc(Br)cc2F)c(C)n1C1CC1` it is -9.16% (inactive).
As for `C/C(=C(\C#N)C(=O)NCCCN1CCOCC1)N(C)C`, the inhibition was -10.8% (inactive).
`CCNC(=S)N(CCc1c(C)[nH]c2ccc(C)cc12)Cc1ccco1`: the inhibition was -0.351% (inactive).
The figure for `N=c1c2c(-c3ccccc3)c(-c3ccccc3)n(Cc3ccccc3)c2ncn1CCCO` is 58.6% (active).
For the compound `C=CCn1c(SCC(=O)NCC2CCCO2)nc2sc(C)c(C)c2c1=O` (stereo not drawn), the inhibition is -2.81% (inactive).
Consider `CCOC(=O)c1ccc(NC(=O)Cc2cccs2)cc1`, for which the inhibition is -42.6% (inactive).
The figure for `C[C@@H]1C[C@@H]2O[C@H]2/C=C\C=C\C(=O)Cc2c(Cl)c(O)cc(O)c2C(=O)O1` is 56% (active); for `CCc1ccc(NC(=O)Cn2nnc(C(=O)NCc3ccc(OC)cc3)c2N)cc1` it is 13.8% (inactive).
With `Cc1cc(C(=O)NC2CCCc3c2cnn3-c2cccc(C)c2C)c(C)o1` (stereo not drawn) the figure was 29.7% (inactive).
As for `CCN(CC)c1ccc(/C=N/NC(=O)c2cnccn2)c(O)c1`, the inhibition was 59.3% (active).
With `COc1cc2c(cc1OC)CN(C(=O)c1cc(S(=O)(=O)N3CCCCC3)ccc1Cl)CC2` the figure was 20.2% (inactive).
Consider `O=C1CC[C@H](O)CCN1[C@H](CSc1ccc(Br)cc1)Cc1ccccc1`, for which the inhibition was -3.24% (inactive).
With `Brc1ccc2ncnc(NCc3cccnc3)c2c1` the figure was 28.6% (inactive); with `O=C1CC(N2CCN(C(c3ccccc3)c3ccccc3)CC2)C(=O)N1` (stereo not drawn), 4.97% (inactive); with `COc1ccccc1-c1nnc2n1N=C(c1ccc(OC(F)F)c(OCC3CC3)c1)CS2`, 21.8% (inactive).
The figure for `COc1cc(N=Cc2c(O)[nH]c3ccccc23)cc(OC)c1OC` is 76.1% (active); for `CC1CCN(c2ccc(C(=O)NCc3ccc4c(c3)OCO4)cc2[N+](=O)[O-])CC1` it is -1.58% (inactive); for `O=C(NC(C(=O)NCCN1CCOCC1)C12CC3CC(CC(C3)C1)C2)C1CCCCC1` (stereo not drawn) it is -4.81% (inactive).
The figure for `C=C(C)C(=O)O[C@H]1C/C(C)=C\C(=O)/C=C(\C)[C@H](O)[C@@H]2OC(=O)C(=C)[C@@H]21` is 76.7% (active); for `CCN1/C(=C\c2ccc3ccccc3[n+]2CC)Sc2cc(C)ccc21` it is 90.1% (active); for `Cc1cccc(CNS(=O)(=O)c2ccc(-c3cnc(C4CC4)o3)cc2)c1` it is 5.99% (inactive).
As to `COc1ccc(S(=O)(=O)N(C)C[C@H]2Oc3ccc(NS(=O)(=O)c4cccs4)cc3CC(=O)N([C@H](C)CO)C[C@H]2C)cc1`, the inhibition is 16% (inactive).
For `CC(C)c1ccc(S(=O)(=O)N2CCN(C(=O)c3ccc(N4CCCC4)c([N+](=O)[O-])c3)CC2)cc1`, the inhibition is 7.91% (inactive).
The figure for `OCCNCc1cccc(OCc2ccccc2Cl)c1` is 4.83% (inactive); for `COc1cccc(CN2CCNC(=O)C2CC(=O)N(C)CCc2ccccn2)c1` (stereo not drawn) it is -0.459% (inactive).
Regarding `Cc1ccc2nc(-c3ccncc3)cc(C(=O)Nc3ccc(OC(F)F)cc3)c2c1`, the inhibition was 53.6% (active).
For `Cc1c(C)c2cc3c4c(oc3c(C)c2oc1=O)CCCC4`, the inhibition is -27.9% (inactive).
With `Oc1c(Br)cccc1/C=N/Nc1c(F)c(F)c(F)c(F)c1F` the figure was 2.14% (inactive); with `CC(N)C12CC3CC(CC(O)(C3)C1)C2` (stereo not drawn), 6.68% (inactive).
In the case of `O=C(c1c(F)cccc1Cl)N1CCN(S(=O)(=O)c2ccc3c(c2)OCCCO3)CC1`, the inhibition is -0.00048% (inactive).
The figure for `Cc1ccc2[nH]c(=O)c(CC(=O)O)c(-c3ccccc3)c2c1` is -0.374% (inactive); for `O=C(CSc1ncnc2c1oc1ccccc12)NC1CCCC1` it is -16.7% (inactive).
Turning to `O=C(N/N=C/c1cccc(O)c1)c1cc2c(ccc3ccccc32)o1`, the inhibition is 7.99% (inactive).
With `Cn1nccc1C(=O)NC1CCCc2c1cnn2-c1ccccc1F` (stereo not drawn) the figure was 62.9% (active); with `CCOC(=O)c1cccc(NC(=O)C2CCN(c3ncnc4c3nc3n4CCCCC3)CC2)c1`, 12.1% (inactive); with `CC(=O)Nc1ccc(Nc2c3ccccc3nc3ccccc23)cc1`, 61.6% (active).
With `COc1ccc(Br)cc1/C=N/NC(=O)c1cccc(S(=O)(=O)N2CCOCC2)c1` the figure was 5.13% (inactive); with `Nc1c(C(=O)Nc2ccc3c(c2)OCCO3)nnn1Cc1ccccc1`, -98.1% (inactive).
With `COc1ccc(CS(=O)/C(Cl)=C(/Cl)C(=O)Nc2ccc(OC)nc2)cc1` (stereo not drawn) the figure was 99.4% (active); with `CC(C)n1c(-c2ccncc2)n[nH]c1=S`, 11.1% (inactive); with `Cn1c(-c2ccc(C(F)(F)F)cc2)cc2onc(-c3ccccc3)c2c1=O`, -242% (inactive).
With `CCOc1ccc(C2C(C(=O)NC)=C(C)Nc3nc4ccccc4n32)cc1OC` (stereo not drawn), the inhibition was 6.25% (inactive).
The figure for `O=C(NCCOc1ccccc1Cl)C(=O)Nc1ccccc1` is -8.66% (inactive).
On to `O=C(CCNC(=O)c1ccc(Br)cc1)Nc1cccc(S(=O)(=O)N2CCCCC2)c1`, for which the inhibition is 51.4% (active).
Regarding `COCCCNC(=O)CCc1nc2cccnc2n1Cc1ccc(OC)cc1`, the inhibition was 1.81% (inactive).
The figure for `Cc1c(C)c(C)c(S(=O)(=O)N2CCC3(CC2)OCCO3)c(C)c1C` is -2.3% (inactive).
Regarding `CC1(C)OC(=O)N2CCc3ccccc3C21C` (stereo not drawn), the inhibition is 11.5% (inactive).
Regarding `C[C@@H]1NC(=O)[C@@]2(C)[C@@H](c3ccccc3)[C@H]3COc4ccccc4[C@@H]3N2C1=O`, the inhibition was 7.9% (inactive).
The figure for `Cc1ccc(-n2c(=O)cc(N3CCN(Cc4ccccc4)CC3)[nH]c2=O)cc1` is 1.04% (inactive); for `CCN(CC)CCNC(=O)c1ccc(NC(=O)c2cc(-c3ccncc3)nc3ccccc23)cc1` it is -38.2% (inactive); for `CC(=O)Nc1ccc(Nc2cc(C)nc(Nc3ccc(NC(C)=O)cc3)n2)cc1` it is -8.27% (inactive).
With `C#CCSc1nnc(-c2sc3ccccc3c2Cl)o1`, the inhibition is -65.2% (inactive).
With `COc1ccc(Nc2ncnc3ccc(Br)cc23)c(OC)c1` the figure was 59.8% (active).
